We go through 33 sequences from publication PMC11006913.

Experiment [1] addresses HOXA7 (Homo sapiens, UniProt P31268 116-202). Put plainly: PBM; 200 nM protein, PBS. The following applies: dsDNA, one strand shown.
The target of experiment [2] is HOXA7 (Homo sapiens, UniProt P31268 116-202, W177C). Put plainly: PBM; 200 nM protein, PBS. The following applies: dsDNA, one strand shown.
Sequence of HOXA7 (Homo sapiens, UniProt P31268 116-202, W177C) (P31268 116-202 W177C): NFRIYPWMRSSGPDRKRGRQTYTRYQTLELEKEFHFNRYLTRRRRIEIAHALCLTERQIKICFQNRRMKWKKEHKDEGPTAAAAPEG

Sequence of HOXA7 (Homo sapiens, UniProt P31268 116-202) (P31268 116-202): as the sequence (P31268 116-202 W177C) above, with C62W counted along it

Regarding AGGCTCTC, the binding signal in the experiment with HOXA7 [1] was 8.46 upbm affinity estimate (log intensity, higher = more binding, comparable within an allelic series); with HOXA7 [2] it was 8.32 upbm affinity estimate (log intensity, higher = more binding, comparable within an allelic series).

Regarding TAATTCAA, the binding signal with HOXA7 [1] was 9.8 upbm affinity estimate (log intensity, higher = more binding, comparable within an allelic series); in the experiment with HOXA7 [2] it was 8.74 upbm affinity estimate (log intensity, higher = more binding, comparable within an allelic series).

With ATTGATTG, the binding signal is 10.1 upbm affinity estimate (log intensity, higher = more binding, comparable within an allelic series) in the experiment with HOXA7 [1] and 8.75 upbm affinity estimate (log intensity, higher = more binding, comparable within an allelic series) with HOXA7 [2].

In the case of CACCTACG, the binding signal in the experiment with HOXA7 [1] is 8.56 upbm affinity estimate (log intensity, higher = more binding, comparable within an allelic series); with HOXA7 [2], 8.57 upbm affinity estimate (log intensity, higher = more binding, comparable within an allelic series).

In the case of AGAGACTG, the binding signal with HOXA7 [1] is 8.18 upbm affinity estimate (log intensity, higher = more binding, comparable within an allelic series); with HOXA7 [2], 8.35 upbm affinity estimate (log intensity, higher = more binding, comparable within an allelic series).

As for CGCGTTTC, the binding signal is 8.49 upbm affinity estimate (log intensity, higher = more binding, comparable within an allelic series) with HOXA7 [1] and 8.39 upbm affinity estimate (log intensity, higher = more binding, comparable within an allelic series) with HOXA7 [2].

CGGGTGCC: the binding signal in the experiment with HOXA7 [1] is 8.6 upbm affinity estimate (log intensity, higher = more binding, comparable within an allelic series); in the experiment with HOXA7 [2], 8.41 upbm affinity estimate (log intensity, higher = more binding, comparable within an allelic series).

On to CCGCTTCG, for which the binding signal in the experiment with HOXA7 [1] was 8.43 upbm affinity estimate (log intensity, higher = more binding, comparable within an allelic series); in the experiment with HOXA7 [2], 8.41 upbm affinity estimate (log intensity, higher = more binding, comparable within an allelic series).

Consider TAGTTTAA, for which the binding signal with HOXA7 [1] is 9.76 upbm affinity estimate (log intensity, higher = more binding, comparable within an allelic series); in the experiment with HOXA7 [2], 8.8 upbm affinity estimate (log intensity, higher = more binding, comparable within an allelic series).

For CCTCGAGG, the binding signal in the experiment with HOXA7 [1] was 8.59 upbm affinity estimate (log intensity, higher = more binding, comparable within an allelic series); with HOXA7 [2], 8.59 upbm affinity estimate (log intensity, higher = more binding, comparable within an allelic series).

Consider CCATAATC, for which the binding signal with HOXA7 [1] was 9.89 upbm affinity estimate (log intensity, higher = more binding, comparable within an allelic series); in the experiment with HOXA7 [2], 8.75 upbm affinity estimate (log intensity, higher = more binding, comparable within an allelic series).

Take AAATGGGG: the binding signal was 9.82 upbm affinity estimate (log intensity, higher = more binding, comparable within an allelic series) with HOXA7 [1] and 8.64 upbm affinity estimate (log intensity, higher = more binding, comparable within an allelic series) in the experiment with HOXA7 [2].

On to CAGAGGAG, for which the binding signal is 8.43 upbm affinity estimate (log intensity, higher = more binding, comparable within an allelic series) in the experiment with HOXA7 [1] and 8.46 upbm affinity estimate (log intensity, higher = more binding, comparable within an allelic series) with HOXA7 [2].

With ACCGCTCC, the binding signal with HOXA7 [1] was 8.61 upbm affinity estimate (log intensity, higher = more binding, comparable within an allelic series); with HOXA7 [2], 8.49 upbm affinity estimate (log intensity, higher = more binding, comparable within an allelic series).

Turning to GGAACTCA, the binding signal in the experiment with HOXA7 [1] was 8.54 upbm affinity estimate (log intensity, higher = more binding, comparable within an allelic series); in the experiment with HOXA7 [2], 8.56 upbm affinity estimate (log intensity, higher = more binding, comparable within an allelic series).

Consider CCATTTAA, for which the binding signal in the experiment with HOXA7 [1] is 10.5 upbm affinity estimate (log intensity, higher = more binding, comparable within an allelic series); with HOXA7 [2], 8.76 upbm affinity estimate (log intensity, higher = more binding, comparable within an allelic series).

AAAATGAC: the binding signal with HOXA7 [1] is 10 upbm affinity estimate (log intensity, higher = more binding, comparable within an allelic series); with HOXA7 [2], 8.89 upbm affinity estimate (log intensity, higher = more binding, comparable within an allelic series).

With AGAATTAC, the binding signal with HOXA7 [1] was 9.68 upbm affinity estimate (log intensity, higher = more binding, comparable within an allelic series); in the experiment with HOXA7 [2] it was 8.8 upbm affinity estimate (log intensity, higher = more binding, comparable within an allelic series).

On to CCCCGTTA, for which the binding signal is 9.61 upbm affinity estimate (log intensity, higher = more binding, comparable within an allelic series) with HOXA7 [1] and 8.75 upbm affinity estimate (log intensity, higher = more binding, comparable within an allelic series) in the experiment with HOXA7 [2].

For the sequence ACCCCCCT, the binding signal is 8.3 upbm affinity estimate (log intensity, higher = more binding, comparable within an allelic series) in the experiment with HOXA7 [1] and 8.32 upbm affinity estimate (log intensity, higher = more binding, comparable within an allelic series) in the experiment with HOXA7 [2].

As to CGCTGTGC, the binding signal is 8.49 upbm affinity estimate (log intensity, higher = more binding, comparable within an allelic series) with HOXA7 [1] and 8.35 upbm affinity estimate (log intensity, higher = more binding, comparable within an allelic series) with HOXA7 [2].

As to AGTAGCCG, the binding signal with HOXA7 [1] is 8.51 upbm affinity estimate (log intensity, higher = more binding, comparable within an allelic series); in the experiment with HOXA7 [2] it was 8.43 upbm affinity estimate (log intensity, higher = more binding, comparable within an allelic series).

In the case of CACATAAC, the binding signal is 9.46 upbm affinity estimate (log intensity, higher = more binding, comparable within an allelic series) in the experiment with HOXA7 [1] and 8.81 upbm affinity estimate (log intensity, higher = more binding, comparable within an allelic series) with HOXA7 [2].

In the case of GCAAGCGA, the binding signal with HOXA7 [1] was 8.55 upbm affinity estimate (log intensity, higher = more binding, comparable within an allelic series); in the experiment with HOXA7 [2], 8.45 upbm affinity estimate (log intensity, higher = more binding, comparable within an allelic series).

In the case of AGAAGAAA, the binding signal with HOXA7 [1] is 8.53 upbm affinity estimate (log intensity, higher = more binding, comparable within an allelic series); in the experiment with HOXA7 [2], 8.55 upbm affinity estimate (log intensity, higher = more binding, comparable within an allelic series).

As for GCGGCTAC, the binding signal with HOXA7 [1] was 8.37 upbm affinity estimate (log intensity, higher = more binding, comparable within an allelic series); with HOXA7 [2], 8.37 upbm affinity estimate (log intensity, higher = more binding, comparable within an allelic series).

Take CCGTAATA: the binding signal was 10.2 upbm affinity estimate (log intensity, higher = more binding, comparable within an allelic series) in the experiment with HOXA7 [1] and 8.79 upbm affinity estimate (log intensity, higher = more binding, comparable within an allelic series) in the experiment with HOXA7 [2].

Consider TGAGAGCA, for which the binding signal with HOXA7 [1] was 8.62 upbm affinity estimate (log intensity, higher = more binding, comparable within an allelic series); with HOXA7 [2], 8.54 upbm affinity estimate (log intensity, higher = more binding, comparable within an allelic series).

For the sequence ACCTGCAC, the binding signal with HOXA7 [1] was 8.57 upbm affinity estimate (log intensity, higher = more binding, comparable within an allelic series); with HOXA7 [2] it was 8.45 upbm affinity estimate (log intensity, higher = more binding, comparable within an allelic series).

For the sequence CGAGGACG, the binding signal is 8.54 upbm affinity estimate (log intensity, higher = more binding, comparable within an allelic series) with HOXA7 [1] and 8.4 upbm affinity estimate (log intensity, higher = more binding, comparable within an allelic series) in the experiment with HOXA7 [2].

In the case of GATTAAAC, the binding signal with HOXA7 [1] is 9.54 upbm affinity estimate (log intensity, higher = more binding, comparable within an allelic series); in the experiment with HOXA7 [2], 8.63 upbm affinity estimate (log intensity, higher = more binding, comparable within an allelic series).

For the sequence AGAGCAAG, the binding signal with HOXA7 [1] is 8.36 upbm affinity estimate (log intensity, higher = more binding, comparable within an allelic series); with HOXA7 [2] it was 8.46 upbm affinity estimate (log intensity, higher = more binding, comparable within an allelic series).

For AGAATGAT, the binding signal with HOXA7 [1] was 9.52 upbm affinity estimate (log intensity, higher = more binding, comparable within an allelic series); with HOXA7 [2], 8.8 upbm affinity estimate (log intensity, higher = more binding, comparable within an allelic series).
